In PubChem BioAssay (Tox21):
Several values for one entry are separate records, joined by “and”; a condition that tells them apart may be missing. Equal values may be shown once. Records with an inconclusive call do not appear. A call without a number means that no potency is given here. The source holds several records for some structures; these can differ, active in one and inactive in another. Activity calls are given as the source filed them. The call rests on the fitted dose curve; in most records, active means well fitted curve in the direction sought with a large enough effect in the repeat runs; inconclusive means weak or mixed curves; inactive means no such curve, though single readings can be large; an effect the other way counts as inactive or inconclusive.

Key:
[1] = A CellTox Green Cytotoxicity Assay to monitor cytotoxicity in HEK293 cells - 32 hour (AID 1224881); further: nearly all actives have a fitted effect of over 40% in size; further: potency means the concentration at half of the fitted maximal effect
Summary of the method: (§1)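 Nonlytic real-time cytotoxicity: HEK293 + CellTox Green reagent plated, 5 h preincubation, pintool compound addition (23 nL in DMSO), 37 C for 40 h, fluorescence measured at successive time points.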

[2] = A CellTox Green Cytotoxicity Assay to monitor cytotoxicity in HepG2 cells - 0 hour (AID 1224882); further: nearly all actives have a fitted effect of over 35% in size; further: potency means the concentration at half of the fitted maximal effect
Summary of the method: (§2)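 Read-out is fluorescence of a cyanine dye excluded from live cells that stains DNA of dead HepG2 cells, with signal proportional to cytotoxicity. Plates were read at 0, 8, 16, 24, 32 and 40 h after compound addition.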

[3] = A CellTox Green Cytotoxicity Assay to monitor cytotoxicity in HepG2 cells - 32 hour (AID 1224883); further: nearly all actives have a fitted effect of over 50% in size; further: potency means the concentration at half of the fitted maximal effect
Summary of the method: as §2

[4] = A CellTox Green Cytotoxicity Assay to monitor cytotoxicity in HEK293 cells - 8 hour (AID 1224884); further: nearly all actives have a fitted effect of over 35% in size; further: potency means the concentration at half of the fitted maximal effect
Summary of the method: as §1

[5] = qHTS RealTime-Glo MT Cell Viability Assay in HepG2 cells - 16 hour (AID 1224885); further: nearly all actives have a fitted effect of over 50% in size; further: potency means the concentration at half of the fitted maximal effect
Summary of the method: (§3)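 qHTS, HepG2, 600 cells/well, RealTime-Glo (NanoLuc + prosubstrate) added with cells; 5 h preincubation; DMSO compound addition; 37 C; luminescence at 0/8/16/24/32/40 h.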

[6] = qHTS RealTime-Glo MT Cell Viability Assay in HEK293 cells - 24 hour (AID 1224886); further: nearly all actives have a fitted effect of over 50% in size; further: potency means the concentration at half of the fitted maximal effect
Summary of the method: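 Assay medium contained NanoLuc luciferase plus cell-permeant prosubstrate, added with HEK293 cells at 600 cells/well. After 5 h at 37 C/5% CO2 compounds were added; plates stayed at 37 C for 40 h with serial luminescence reads.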

[7] = qHTS RealTime-Glo MT Cell Viability Assay in HEK293 cells - 8 hour (AID 1224887); further: nearly all actives have a fitted effect of over 50% in size; further: potency means the concentration at half of the fitted maximal effect
Summary of the method: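 Cells were seeded together with NanoLuc luciferase and a prosubstrate that viable cells reduce to a luciferase substrate. After a 5 h incubation at 37 C/5% CO2, compounds were added and luminescence was measured repeatedly during 40 h of treatment.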

[8] = A CellTox Green Cytotoxicity Assay to monitor cytotoxicity in HEK293 cells - 16 hour (AID 1224888); further: nearly all actives have a fitted effect of over 35% in size; further: potency means the concentration at half of the fitted maximal effect
Summary of the method: as §1

[9] = qHTS RealTime-Glo MT Cell Viability Assay in HepG2 cells - 0 hour (AID 1224889); further: nearly all actives have a fitted effect of over 50% in size
Summary of the method: as §3

[10] = A CellTox Green Cytotoxicity Assay to monitor cytotoxicity in HepG2 cells - 8 hour (AID 1224890); further: nearly all actives have a fitted effect of over 45% in size; further: potency means the concentration at half of the fitted maximal effect
Summary of the method: as §2

Compound	Potency [1]	Potency [2]	Potency [3]	Potency [4]	Potency [5]	Potency [6]	Potency [7]	Potency [8]	Potency [9]	Potency [10]
N#Cc1c(Cl)c(Cl)c(Cl)c(C#N)c1Cl	7.61 µM (active) and 6.16 µM (active)	inactive	21.5 µM (active) and 3.47 µM (active)	7.76 µM (active)	21.5 µM (active) and 6.16 µM (active)	2.15 µM (active) and 1.23 µM (active)	12.1 µM (active) and 17.4 µM (active)	12.1 µM (active) and 8.71 µM (active)	inactive	48 µM (active) and 13.8 µM (active)
Nc1ccc2ccccc2c1	inactive	inactive	inactive	inactive	inactive	inactive	inactive	inactive	inactive	inactive
CSc1nc(NC(C)C)nc(NC(C)C)n1	inactive	inactive	inactive	inactive	inactive	inactive	inactive	inactive	inactive	inactive
ClC(Cl)(Cl)c1ccccc1	inactive	inactive	inactive	inactive	inactive	inactive	inactive	inactive	inactive	inactive
Nc1ccc([N+](=O)[O-])cc1N	inactive	inactive	inactive	inactive	inactive	inactive	inactive	inactive	inactive	inactive
COc1ccc(CO)cc1	inactive	inactive	inactive	inactive	inactive	inactive	inactive	inactive	inactive	inactive
CCCCOCCOC(C)=O	inactive	inactive	inactive	inactive	inactive	inactive	inactive	inactive	inactive	inactive
N#Cc1nn(-c2c(Cl)cc(C(F)(F)F)cc2Cl)c(N)c1S(=O)C(F)(F)F (centres undefined)	inactive	inactive	inactive	inactive	inactive	19.6 µM (active)	19.6 µM (active)	inactive	inactive	inactive
CCC/C=N/O	inactive	inactive	inactive	inactive	inactive	inactive	inactive	inactive	inactive	inactive
Nc1ncn[nH]1	inactive	inactive	inactive	inactive	inactive	inactive	inactive	inactive	inactive	inactive
CCOC(=O)c1ccccc1N	inactive	inactive and 43.6 µM (active)	inactive and 54.9 µM (active)	inactive and 43.6 µM (active)	inactive	inactive	inactive	inactive	inactive	inactive and 49 µM (active)
CC[n+]1c(-c2ccccc2)c2cc(N)ccc2c2ccc(N)cc21	inactive	inactive	inactive	inactive	inactive	6.89 µM (active) and 9.52 µM (active)	34.5 µM (active)	inactive	inactive	inactive
CCOP(=S)(OCC)OP(=S)(OCC)OCC	inactive	inactive	inactive	inactive	inactive	inactive	inactive	inactive	inactive	inactive
CC1(C)Cc2cccc(O)c2O1	inactive	inactive	inactive	inactive	inactive	inactive	inactive	inactive	inactive	inactive
CC(C)=CC1C(C(=O)OCc2cccc(Oc3ccccc3)c2)C1(C)C (centres undefined)	inactive	inactive	inactive	inactive	inactive	inactive	inactive	inactive	inactive	inactive
CC(C)Nc1nc(Cl)nc(NC(C)C)n1	inactive	inactive	inactive	inactive	inactive	inactive	inactive	inactive	inactive	inactive
Oc1ccc(Cl)cc1Cl	inactive	inactive	inactive	inactive	inactive	inactive	inactive	inactive	inactive	inactive
O=NN1CCOCC1	inactive	inactive	inactive	inactive	inactive	inactive and 2.45 µM (active)	inactive and 7.76 µM (active)	inactive	inactive	inactive
CC1(C)C(C(=O)OC(C#N)c2cccc(Oc3ccccc3)c2)C1(C)C (centres undefined)	inactive	inactive	inactive	inactive	inactive	inactive	inactive	inactive	inactive	inactive

Compound	Potency [1]	Potency [2]	Potency [3]	Potency [4]	Potency [5]	Potency [6]	Potency [7]	Potency [8]	Potency [9]	Potency [10]
CCC[CH2][Sn]([Cl])([CH2]CCC)[CH2]CCC	618 nM (active) and 776 nM (active)	inactive	1.74 µM (active) and 1.23 µM (active)	6.18 µM (active) and 7.76 µM (active)	2.19 µM (active) and 692 nM (active)	347 nM (active) and 549 nM (active)	618 nM (active) and 1.23 µM (active)	3.1 µM (active) and 5.49 µM (active)	inactive	3.47 µM (active) and 1.95 µM (active)
Clc1ccc(C(Cl)(Cl)Cl)cc1	inactive	inactive	inactive	inactive	inactive	inactive	inactive	inactive	inactive	inactive
Brc1ccc(Br)cc1	inactive	inactive	inactive	inactive	inactive	inactive	inactive	inactive	inactive	inactive
OCCOCCO	inactive	inactive	inactive	inactive	inactive	inactive	inactive	inactive	inactive	inactive
COc1ccc(C=O)cc1OC	inactive	inactive	inactive	inactive	inactive	inactive	inactive	inactive	inactive	inactive
COP(=S)(OC)Oc1ccc(Sc2ccc(OP(=S)(OC)OC)cc2)cc1	inactive	inactive	inactive	inactive	inactive	inactive	inactive	inactive	inactive	inactive
N#CC(c1ccccc1)c1ccccc1	inactive	inactive	inactive	inactive	inactive	inactive	inactive	inactive	inactive	inactive
CC(C)(c1ccccc1)c1ccc(O)c(C(C)(C)c2ccccc2)c1	38.5 µM (active) and 43.6 µM (active)	inactive	48.5 µM (active) and 43.6 µM (active)	inactive	54.4 µM (active) and 43.6 µM (active)	19.3 µM (active) and 30.9 µM (active)	21.7 µM (active) and 30.9 µM (active)	43.2 µM (active)	inactive	48.5 µM (active) and 49 µM (active)
CCC[CH2][Sn]([Cl])([Cl])[CH2]CCC	442 nM (active) and 1.38 µM (active)	inactive	351 nM (active) and 490 nM (active)	inactive and 49 µM (active)	701 nM (active) and 616 nM (active)	111 nM (active) and 138 nM (active)	0.111 µM (active)	786 nM (active) and 24.5 µM (active)	inactive	14 µM (active) and 13.8 µM (active)
C=C(C)C#N	inactive	inactive	inactive	inactive	inactive	inactive and 13.8 µM (active)	inactive	inactive	inactive	inactive
ClCc1ccccn1	inactive	inactive	inactive	inactive	inactive	inactive	inactive	inactive	inactive	inactive
C[N+](C)(C)C	inactive	inactive	inactive	inactive	inactive	inactive	inactive	inactive	inactive	inactive
COP(=O)(NC(C)=O)SC (centres undefined)	inactive	inactive	inactive	inactive	inactive	inactive	inactive	inactive	inactive	inactive
CCOS(=O)(=O)OCC	inactive	inactive	inactive	inactive	inactive	inactive	inactive	inactive	inactive	inactive
S=c1[nH]c2ccccc2[nH]1	inactive	inactive	inactive and 21.9 µM (active)	inactive	inactive	inactive	inactive	inactive	inactive	inactive
C=CC(Cl)CCl (centres undefined)	inactive	inactive	inactive	inactive	inactive	inactive	inactive	inactive	inactive	inactive
Cc1ccc([N+](=O)[O-])cc1	inactive	inactive	inactive	inactive	inactive	inactive	inactive	inactive	inactive	inactive
O=P(OCCCl)(OCCCl)OCCCl	inactive	inactive	inactive	inactive	inactive	inactive	inactive	inactive	inactive	inactive
O=NN(c1ccccc1)c1ccccc1	inactive	inactive	inactive	inactive	–	inactive	inactive	inactive	inactive	inactive
